SMILES strings stand for the structures. This is part of a sample that, as a whole, favours compounds with a hit. Of some 83,000 tested, about 20% had one in any assay.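 A percent growth of 40 corresponds to 60% growth inhibition; 0 means no net growth; -100 means all cells died. Active threshold: below 10.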 Unmarked numbers belong to inactive results. The source made the active and inactive calls.

This assay deals with SR leukemia. The assay can be described thus: NCI-60 one-dose screen, 48 h (100 = growth as untreated, 0 = no growth, -100 = all killed). The conditions noted are these: 10 µM unless noted.
As to `CC(=O)OC[C@]12CC[C@@H]([C@@H](C)c3nnc(-c4ccncc4)o3)[C@@H]1[C@H]1CC[C@@H]3[C@@]4(C)CC[C@H](OC(C)=O)C(C)(C)[C@@H]4CC[C@@]3(C)[C@]1(C)CC2`, the growth is 53.2%. For the molecule `CN(Cc1ccccc1)c1nc(Cl)c(C2CC(c3ccccc3)=NN2c2ccccc2)s1` (stereo not drawn), the growth was 90.8%.

On to `CSc1nc(C)c([N+](=O)[O-])c(N)n1`, for which the growth was 96.3%.

On to `CN1CCN(Cc2ccc(NC(=O)c3cncc(C#Cc4cnc(N)c5ccc(F)cc45)c3)cc2C(F)(F)F)CC1`, for which the growth was -25.9% (active).

Take `CN1CCN(C(=O)[C@@]2(C)CC[C@]3(C)CC[C@]4(C)C(=CC[C@@H]5[C@@]6(C)CCC(=O)NC(C)(C)[C@@H]6CC[C@]54C)[C@@H]3C2)CC1`: the growth was -10.4% (active). `COc1ccc(/C=C2\CN(C(=O)C(Cl)Cl)C/C(=C\c3ccc(OC)cc3)C2=O)cc1`: the growth was 1.01% (active).

Regarding `O=C(NNc1cnccn1)c1nc2cc(F)ccc2n2cccc12`, the growth is 3.73% (active). As for `COc1cc(/C=C2\CN(S(=O)(=O)c3ccccc3)C/C(=C\c3cc(CN4CCCCC4)c(O)c(OC)c3)C2=O)cc(CN2CCCCC2)c1O`, the figure is -18.6% (active).

Regarding `COc1ccc(/C=C/C(c2cc(OC)c(OC)c(OC)c2)n2ccnc2)cc1O` (stereo not drawn), the growth was 6.18% (active). For `C/C=C(/C)n1cnc2c(Nc3ccccn3)nc(Cl)nc21`, the growth is 105%. On to `Oc1ccc(/C=C/c2ccc(O)cc2)cc1`, for which the growth was 47.7%.

With `C#CCOc1cccc(-c2ncnc3cc(NC(=O)C=C)ccc23)c1`, the growth is 5.05% (active). Turning to `CCOC(=O)c1nn(CC(O)c2ccccc2)c(NC(=O)Nc2cccc(F)c2)c1C` (stereo not drawn), the growth is 95.3%.

For `O=C(N/N=C\c1ccccc1S(=O)(=O)O)N/N=C/c1ccccc1S(=O)(=O)O`, the growth is 90.3%. Turning to `CC[C@]12C=CCN3CC[C@@]4(c5ccc(OC)cc5N(C)[C@H]4[C@@](O)(C(=O)OC)[C@@H]1OC(=O)CCC[P+](c1ccccc1)(c1ccccc1)c1ccccc1)[C@@H]32`, the growth is 9.57% (active). As for `CCCn1nc(C(=O)N(C)Cc2ccccc2)c2c1CCC(N1CCc3ccccc31)C2` (stereo not drawn), the figure is 104%; as for `C=C1C(=O)O[C@H]2[C@H]1CC/C(COC(=O)/C=C\C(=O)NCc1ccc(Cn3c(=O)sn(CCCl)c3=O)cc1)=C\CC[C@@]1(C)O[C@@H]21`, 15.5%. Turning to `COC(=O)c1ccc(NC(=O)Nc2ccc(C(=O)OC)cc2)cc1`, the growth is 78.9%.

Take `O=C(O)c1cn(C2CC2)c2cc(N3CCN(C(=O)Nc4nc(-c5ccc(Br)cc5)cs4)CC3)c(F)cc2c1=O`: the growth was 21.5%.

With `NC(=O)c1c(NC(=O)c2cccc(C(F)(F)F)c2)sc2c1CCC(=O)C2`, the growth is -13.2% (active).

For the molecule `CC1=C(C(=O)Nc2ccccc2)C(c2ccc3c(c2)OCO3)NC(=S)N1` (stereo not drawn), the growth is 99.2%.

On to `NS(=O)(=O)c1ccc(-c2cc(-c3nnc(SCC(=O)Nc4ccc(C(=O)/C=C/c5ccc(Cl)cc5)cc4)n3-c3ccccc3)c3ccccc3n2)cc1`, for which the growth was 71.3%. `COC(=O)c1cc(Br)ccc1O`: the growth was 89.2%.

Consider `C=C1C(=O)O[C@H]2[C@H]1CC/C(COC(=O)/C=C/C(=O)OC/C1=C/CC[C@@]3(C)O[C@H]3[C@H]3OC(=O)C(=C)[C@@H]3CC1)=C\CC[C@@]1(C)O[C@@H]21`, for which the growth is 7.6% (active). `CNC1=CC(=O)c2c(C(=O)OC)c(C)[n+]([O-])c(C)c2C1=O`: the growth is 95.5%. The figure for `O=C(Nc1ncccc1OCc1ccccc1)NC1CCCCCC1` is 61.5%. In the case of `O=C1/C(=C\c2cccc3nccnc23)SC(=S)N1CCc1ccc(O)cc1`, the growth was 92.1%. Take `O=C1/C=C/[C@@H](O)[C@@H]2C[C@@H](O)C[C@H]2/C=C/CCC[C@@H](O)CCO1`: the growth was 101%.

For the molecule `Cc1ccc(CNc2c3ccccc3nc3ccccc23)cc1`, the growth was -0.81% (active). As to `Cc1ccnc(Nc2ccc([N+](=O)[O-])c(NCCN3CCOCC3)n2)c1`, the growth is 9.97% (active). For the molecule `CSc1nn2c(-c3ccc4ccccc4c3)ccnc2c1C#N`, the growth is 13.8%. `COc1cc2nc3sc(C(=O)Nc4ccc(C(=O)OC(C)C)cc4)c(C(=O)Nc4ccc(Cl)cc4C)n3c(=O)c2cc1OC`: the growth is 19.5%. As to `COC(=O)/C=C1/SC(=Nc2ccc([N+](=O)[O-])cc2)N(CCc2c[nH]c3ccc(O)cc23)C1=O`, the growth is -22.5% (active).
